# Experimental data published in PubChem BioAssay (NCI).
# Where “and” joins values, the source holds several entries; their conditions need not be identical. Equal values may be shown once. This is part of a sample that, as a whole, favours compounds with a hit. Of some 83,000 tested, about 20% had one in any assay.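 Note: values are percent growth. 100 is the growth of untreated cells, values between 100 and 0 indicate rising inhibition; between -100 and 0 indicates cell death.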 A number with no mark means an inactive call. Calls of active or inactive are those of the source. The calls were made as follows: active = growth percent below 10; inactive = the rest.
# System: MDA-MB-468 breast
# Experiment: NCI-60 one-dose screen, 48 h (100 = growth as untreated, 0 = no growth, -100 = all killed)
# Settings: 10 µM unless noted
row,Structure (SMILES),growth
1,Nc1ccc2c(c1)Cc1cc(N)ccc1-2,67.3%
2,Oc1ccccc1C=NCCN=Cc1ccccc1O,107%
3,COP(=O)(OC)C(O)c1ccc(Cl)cc1 (centres undefined),108%
4,O=[N+]([O-])c1cc([N+](=O)[O-])c(Cl)cc1Cl,-73.8% (active)
5,O=[N+]([O-])c1ccc(OCc2ccc(S(=O)(=O)F)c(Cl)c2)c(Cl)c1,121%
6,Cn1cc(-c2csc(-c3cn(CCN4CCOCC4)c4ccc(F)cc34)n2)c2cccnc21,13.9%
7,CO[C@@H]([CH2][Hg][O]C(=O)c1ccccc1)[C@@H]([CH2][Hg][O]C(=O)c1ccccc1)OC,94%
8,CC12CCC(O)CC1=CCC1C2CCC2(C)C(O)CCC12 (centres undefined),99.4%
9,O=C1C2CCC1C(N1CCCC1)CC2 (centres undefined),105%
10,COC1=CC(=O)OC(CCc2ccc3c(c2)OCO3)C1 (centres undefined),95.9%
11,C#C[C@]1(OC(=O)CCCCCC)CC[C@H]2[C@@H]3CCC4=CC(=O)CC[C@@H]4[C@H]3CC[C@@]21C,39.6%
12,CC(C)c1cccc(C(C)C)c1O,101% and 94.3%
13,CSc1cc(/C=C(\C)[C@@H]2C[C@@H]3O[C@]3(C)CCC[C@H](C)[C@H](O)[C@@H](C)C(=O)C(C)(C)[C@@H](O)CC(=O)O2)n(CCNC(=O)OC(C)(C)C)n1,66%
14,CC(=O)O[C@H](C[C@H](C(C)C)N(C)C(=O)[C@@H](NC(=O)[C@H]1CCCCN1C)C(C)(C)C)c1nc(C(=O)N[C@@H](Cc2ccccc2)C[C@H](C)C(=O)O)cs1,4.72% (active)
15,Cc1cc(N(CCCl)CCCl)ccc1C=Nc1ccc(-c2csc(Cc3ccccc3)n2)cc1,39.3%
16,COc1ccc(/C=C\c2cc(OC)c(OC)c(OC)c2)cc1NC(=O)/C=C/c1cc(OC)c(OC)c(OC)c1,16.5%
17,C/C=C(\C)C(=O)O[C@@H]1C(O)[C@H]2OC(COC(=O)CCC(=O)CCCCCC[C@H](CCCCC)O[C@@H]3OC(C)[C@H](OC(C)=O)C(O)[C@H]3O2)[C@H]1OC(=O)/C=C/c1ccccc1 (some centres undefined),-8.84% (active)
18,C[C@@H]1C[C@@]2(C)[C@@H](CC[C@@H]3[C@@H]2CC[C@]2(C)C(=O)CC[C@@H]32)CC1=O,95.4%
19,COC(=O)[C@@H](C)C[C@H](Cc1ccccc1)NC(=O)c1csc([C@@H](C[C@H](C(C)C)N(C)C(=O)C2(NC(=O)[C@H]3CCCCN3C)CCC2)OC(C)=O)n1,7.04% (active)
20,FC(F)=C(F)c1ccccc1,105%

row,Structure (SMILES),growth
1,Cc1cc(C(C)(C)C)ccc1O,99.3%
2,CC(C)(C)C(=O)OCOP(=O)(OCOC(=O)C(C)(C)C)C1CCCN(O)C1=O (centres undefined),-8.03% (active)
3,Oc1cccc2cccnc12,25% and 96.3% and 106%
4,COc1cc2c(cc1OCc1ccccc1)C(CC(C)C)=[N+](C)CC2,2.12% (active)
5,O=[N+]([O-])c1ccc(OP(=O)(CCl)N(CCCl)CCCl)cc1 (centres undefined),101%
6,CC(=O)[O][Hg][c]1c(C)c(C)cc(C)c1C,-79.4% (active)
7,ClCc1ccc(Cl)c(Cl)c1,90.7%
8,C/C(Cc1ccc(Cl)cc1)=C(\c1ccc(OCCN2CCOCC2)cc1)c1ccc(OC(=O)Cc2ccccc2)cc1,88.7%
9,O=[N+]([O-])c1cc(Cl)c(Cl)cc1Cl,102% and 104%
10,ClCCN(CCCl)C(c1ccccc1)c1ccc(Cl)cc1 (centres undefined),35.1%
11,CC1=C2C(=C[C@@](C)(COS(C)(=O)=O)[C@@H]2O)C(=O)[C@](C)(O)C12CC2,-54.8% (active)
12,O=P1(NCCCl)OCCCN1CCCl (centres undefined),99.1%
13,CC[C@H](NC(=O)[C@H]1CCCCN1C)C(=O)N(C)[C@H](C[C@@H](OC(C)=O)c1nc(C(=O)N[C@@H](Cc2ccccc2)C[C@H](C)C(=O)O)cs1)C(C)C,17.6%
14,NCCc1ccc(OCc2ccccc2)c(OCc2ccccc2)c1,48.5%
15,CCOC(=O)c1cnc(SCc2ccc(Cl)c(Cl)c2)nc1N1CC1,-3.19% (active)
16,COc1ccc(N)cc1OC,109%
17,CCOC(=O)[C@@H](C)C[C@H](Cc1ccccc1)NC(=O)c1csc([C@@H](C[C@H](C(C)C)N(C)C(=O)CNC(=O)[C@H]2CCCCN2C)OC(C)=O)n1,28%
18,COS(=O)(=O)c1ccccc1,114%
19,CCC(Br)(CC)C(=O)NC(N)=O,97.7%
